A short description of experiment [1]: anti-His antibody binders, primary screen, artefact control for SMM control protein annotation, biochemical, small-molecule microarray, 635 nm fluorescence (AID 1128).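 Further: score merges feature fluorescence with signal-to-noise for each printed compound spot.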 As to conditions: anti-His Alexa647 antibody binding, higher = more signal.
Experiment [2] has as its system Human papillomavirus type 1a E7 protein (residues 1-88). Description: HPV1a E7 small-molecule binders, primary screen, biochemical, small-molecule microarray, residues 1-88, 635 nm (AID 1129). As to conditions: small-molecule microarray binding, fluorescence 635 nm; higher = more signal.
Experiment [3] has as its target Focal adhesion kinase 1 (Homo sapiens) (UniProt Q05397). As to the kind of experiment: small-molecule microarray binders of FAK, primary screen, biochemical, 635/667 nm fluorescence, BSA, DTT (AID 1130).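 Further: composite of spot emission at 667 nm and signal to noise over triplicate slides.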 As to conditions: PTK2 binding, 635 nm fluorescence, higher = more signal.
Experiment [4] concerns Fibrinogen (Alexa647-labelled). As to the kind of experiment: fibrinogen binders on compound microarrays, profiling panel, artefact control for SMM control-protein annotation, biochemical, small-molecule microarray, 635/667 nm fluorescence (AID 1131).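 Further: z-score merges 667 nm fluorescence with per-spot signal-to-noise over triplicate slides.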 Particulars: fibrinogen-A647 binding fluorescence, higher = more signal.
Experiment [5] addresses Follistatin (Homo sapiens) (UniProt P19883). Description: follistatin binders on small-molecule microarrays, primary screen, biochemical, small-molecule microarray, 635/667 nm fluorescence (AID 1132). Particulars: FST binding, 635 nm fluorescence, higher = more signal.
Experiment [6] deals with Fibroblast growth factor 2 (Homo sapiens) (UniProt P09038). As to the kind of experiment: FGF2 binders on small-molecule microarrays, primary screen, biochemical, small-molecule microarray, 635/667 nm fluorescence (AID 1133). As to conditions: small-molecule microarray binding, FGF2, fluorescence 635/667; higher = more signal.
Experiment [7] can be described thus: mitochondrial membrane potential change in A549 cells, profiling panel, cell-based, JC-1 fluorescence, basal, 24 h, 100 nL (AID 1138).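 Further: A549 lung adenocarcinoma cells under basal conditions with no added stimulus; test concentration not given here.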 Particulars: higher = more signal.
The next experiment deals with Lefty1. As to the kind of experiment: Lefty1 binders on small-molecule microarrays, primary screen, biochemical, small-molecule microarray, 635/667 nm fluorescence (AID 1139). Particulars: small-molecule microarray binding, fluorescence 635/667; higher = more signal.
The subject of experiment [8] is wheat germ agglutinin (Triticum aestivum), Alexa647-labelled. Description: wheat germ agglutinin binders on compound microarrays, profiling panel, artefact control for SMM control-protein annotation, biochemical, small-molecule microarray, 635/667 nm fluorescence (AID 1140).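 Further: score merges 667 nm feature emission with signal to noise over triplicate slides.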 As to conditions: WGA-A647 binding, 635 nm fluorescence, higher = more signal.
Experiment [9] has as its target Luciferin 4-monooxygenase (Photinus pyralis) (UniProt P08659). Description: firefly luciferase enzyme inhibitors, primary screen, biochemical, luminescence, purified enzyme, 2006 set (AID 1141).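 Further: cell-free assay with purified firefly luciferase at 100 ng per well in PBS; test concentration not given here.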 As to conditions: SteadyGlo luminescence, 30 min, higher = more signal, called active from +8 up or from −8 down.
Experiment [10] concerns Wnt5a (protein binding on small-molecule microarray). Description: Wnt5a binders on small-molecule microarray, primary screen, biophysical, 635/667 nm fluorescence (AID 1142).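 Further: fluorescence read at 667 nm with signal to noise per printed feature.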 As to conditions: 635 nm fluorescence, higher = more signal.
Experiment [11] is described as follows: cell viability in Huh7 cells, primary screen, cytotoxicity control for HCV replication inhibitor project, CellTiter-Glo luminescence, basal, 48 h (AID 1143).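 Further: Huh7 hepatoma cells carrying a hepatitis C replication reporter with no stimulus; test concentration not given here.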 As to conditions: Huh7 HCV replicon, higher = more signal, called active from +8 up or from −8 down.
Experiment [12] is described as follows: P. aeruginosa biofilm formation inhibitors, primary screen, PAO1 strain, BacTiter-Glo luminescence, LB-PBS (AID 1144). Particulars: 12 h, higher = more signal.
A short description of experiment [13]: CREB reporter modulators without forskolin, primary screen, cell-based, PC12, CRE-LacZ reporter, unstimulated (AID 1145). Particulars: no forskolin, luminescence, 4.5 h, higher = more signal, called active from +8 up or from −8 down.
Experiment [14] can be described thus: CREB reporter modulators under forskolin, primary screen, cell-based, PC12, CRE-LacZ reporter, forskolin-stimulated (AID 1146).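 Further: PC12 cells with 6xCRE LacZ reporter stimulated by forskolin 10 µM; beta-galactosidase reporter signal reflecting CREB driven transcription.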 As to conditions: luminescence, 4.5 h, higher = more signal, called active from +8 up or from −8 down.
Experiment [15] has as its target Streptavidin (Streptomyces avidinii) (UniProt P22629). Description: streptavidin binders on small-molecule microarray, primary screen, artefact control for SMM compound annotation, biophysical, 635/667 nm fluorescence (AID 1147).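 Further: signal reflects streptavidin binding to arrayed compounds as a control protein.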 Particulars: streptavidin binding, higher = more signal.
Experiment [16] is described as follows: small-molecule binders of probe aInhba, primary screen, biochemical, small-molecule microarray, 635/667 nm fluorescence (AID 1148).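 Further: score merges 667nm spot fluorescence with signal-to-noise for antibody binding to printed compounds.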 Particulars: higher = more signal.
For experiment [17], the target named is Torsin-1A (Homo sapiens) (UniProt O14656). Description: torsin A binders from cell lysate, primary screen, small-molecule microarray, wild-type, 635/667 nm (AID 1149). Particulars: COS7 hTOR1A-WT lysate, 635 nm fluorescence, higher = more signal.
Experiment [18] has the same target. As to the kind of experiment: small-molecule binders of mutant TOR1A in lysate, primary screen, cell lysate, small-molecule microarray, COS7 lysate, 635/667 nm fluorescence (AID 1150).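 Further: score pools 667 nm emission and signal to noise measuring lysate protein binding.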 As to conditions: COS7 hTOR1A mutant lysate, 635 nm fluorescence, higher = more signal.
The test system of experiment [19] is Sonic hedgehog protein (Shh). As to the kind of experiment: small-molecule binders of Shh protein, primary screen, biochemical, small-molecule microarray, 635/667 nm fluorescence (AID 1151).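 Further: Shh protein binding to compounds spotted on small-molecule microarray slides; score combines spot fluorescence intensity with signal-to-noise across triplicate slides.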 Particulars: small-molecule microarray binding, 635 nm fluorescence; higher = more signal.

The source made the active and inactive calls. Unless noted, how the calls were made is not given here.

Fibroblast growth factor 2 (Homo sapiens), sequence (P09038 whole entry, looked up): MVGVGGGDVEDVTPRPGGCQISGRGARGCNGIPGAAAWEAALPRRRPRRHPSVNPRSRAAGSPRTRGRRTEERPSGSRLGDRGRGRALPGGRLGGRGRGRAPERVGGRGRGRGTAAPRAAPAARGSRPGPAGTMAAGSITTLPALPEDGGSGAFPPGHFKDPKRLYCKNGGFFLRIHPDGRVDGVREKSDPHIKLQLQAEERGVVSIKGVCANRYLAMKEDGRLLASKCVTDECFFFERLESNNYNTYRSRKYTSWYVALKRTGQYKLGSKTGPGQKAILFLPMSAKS
Focal adhesion kinase 1 (Homo sapiens), sequence (Q05397 whole entry, looked up): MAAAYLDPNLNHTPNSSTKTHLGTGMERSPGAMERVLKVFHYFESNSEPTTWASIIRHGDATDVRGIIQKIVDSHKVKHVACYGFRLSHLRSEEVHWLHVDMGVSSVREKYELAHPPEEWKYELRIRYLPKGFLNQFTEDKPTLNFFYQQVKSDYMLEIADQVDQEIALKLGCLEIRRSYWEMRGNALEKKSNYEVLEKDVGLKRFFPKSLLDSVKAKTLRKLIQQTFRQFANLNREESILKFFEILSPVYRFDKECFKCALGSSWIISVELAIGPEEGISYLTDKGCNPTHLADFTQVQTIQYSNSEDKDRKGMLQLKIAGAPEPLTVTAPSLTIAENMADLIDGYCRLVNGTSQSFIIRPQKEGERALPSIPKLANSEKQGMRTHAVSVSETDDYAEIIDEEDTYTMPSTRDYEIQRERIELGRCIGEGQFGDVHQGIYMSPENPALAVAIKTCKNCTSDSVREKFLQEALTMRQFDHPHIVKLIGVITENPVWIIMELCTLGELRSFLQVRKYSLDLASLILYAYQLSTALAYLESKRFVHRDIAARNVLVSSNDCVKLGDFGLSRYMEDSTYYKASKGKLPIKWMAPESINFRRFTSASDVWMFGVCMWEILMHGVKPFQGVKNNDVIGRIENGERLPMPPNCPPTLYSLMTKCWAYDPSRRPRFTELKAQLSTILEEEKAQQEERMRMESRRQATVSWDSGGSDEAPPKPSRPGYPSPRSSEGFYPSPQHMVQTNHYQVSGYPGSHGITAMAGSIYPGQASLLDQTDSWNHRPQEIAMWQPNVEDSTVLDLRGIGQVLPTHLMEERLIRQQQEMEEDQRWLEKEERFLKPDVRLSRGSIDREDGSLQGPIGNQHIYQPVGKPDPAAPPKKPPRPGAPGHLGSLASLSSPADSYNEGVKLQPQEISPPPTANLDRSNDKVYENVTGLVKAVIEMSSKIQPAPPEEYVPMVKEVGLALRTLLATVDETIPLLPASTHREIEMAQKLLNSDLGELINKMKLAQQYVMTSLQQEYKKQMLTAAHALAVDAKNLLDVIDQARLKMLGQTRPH
Follistatin (Homo sapiens), sequence (P19883 whole entry, looked up): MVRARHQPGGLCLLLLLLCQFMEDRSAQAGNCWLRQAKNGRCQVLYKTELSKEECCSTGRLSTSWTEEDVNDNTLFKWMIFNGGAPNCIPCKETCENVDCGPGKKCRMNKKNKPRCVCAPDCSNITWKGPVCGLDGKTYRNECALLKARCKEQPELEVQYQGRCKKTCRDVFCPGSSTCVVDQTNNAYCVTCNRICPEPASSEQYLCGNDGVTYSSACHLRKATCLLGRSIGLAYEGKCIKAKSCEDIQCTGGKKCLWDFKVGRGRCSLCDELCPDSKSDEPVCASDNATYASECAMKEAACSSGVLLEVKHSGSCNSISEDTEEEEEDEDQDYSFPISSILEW
Luciferin 4-monooxygenase (Photinus pyralis), sequence (P08659 whole entry, looked up): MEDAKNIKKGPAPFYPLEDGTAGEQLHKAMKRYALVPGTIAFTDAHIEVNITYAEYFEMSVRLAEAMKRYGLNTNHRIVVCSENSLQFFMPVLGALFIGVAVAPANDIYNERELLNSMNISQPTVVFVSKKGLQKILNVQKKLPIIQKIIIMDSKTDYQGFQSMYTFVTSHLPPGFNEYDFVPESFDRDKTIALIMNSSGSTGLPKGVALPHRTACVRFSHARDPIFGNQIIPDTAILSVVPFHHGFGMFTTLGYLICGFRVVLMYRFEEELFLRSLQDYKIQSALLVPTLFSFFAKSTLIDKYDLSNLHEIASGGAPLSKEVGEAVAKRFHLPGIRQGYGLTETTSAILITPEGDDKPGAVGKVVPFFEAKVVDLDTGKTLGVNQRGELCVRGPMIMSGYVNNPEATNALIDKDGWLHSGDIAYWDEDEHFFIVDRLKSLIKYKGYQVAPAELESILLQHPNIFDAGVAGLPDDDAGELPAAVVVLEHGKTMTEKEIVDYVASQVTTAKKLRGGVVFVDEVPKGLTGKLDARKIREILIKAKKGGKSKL
Streptavidin (Streptomyces avidinii), sequence (P22629 whole entry, looked up): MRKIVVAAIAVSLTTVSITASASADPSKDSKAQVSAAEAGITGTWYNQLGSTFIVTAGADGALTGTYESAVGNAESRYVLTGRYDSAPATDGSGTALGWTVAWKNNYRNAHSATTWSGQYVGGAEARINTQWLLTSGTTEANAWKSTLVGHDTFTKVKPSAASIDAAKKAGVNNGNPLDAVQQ
Torsin-1A (Homo sapiens), sequence (O14656 whole entry, looked up): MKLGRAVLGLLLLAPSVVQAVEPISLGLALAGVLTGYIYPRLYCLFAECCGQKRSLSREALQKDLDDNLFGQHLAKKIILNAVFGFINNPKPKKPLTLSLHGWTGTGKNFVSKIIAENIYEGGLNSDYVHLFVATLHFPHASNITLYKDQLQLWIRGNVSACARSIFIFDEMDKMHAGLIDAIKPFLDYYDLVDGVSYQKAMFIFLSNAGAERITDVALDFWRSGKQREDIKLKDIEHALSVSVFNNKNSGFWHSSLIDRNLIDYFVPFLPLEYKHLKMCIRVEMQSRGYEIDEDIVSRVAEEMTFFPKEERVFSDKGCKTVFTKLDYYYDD

`O=C1C2C=CC(C(O)c3ccccn3)N(Nc3ccccc3)C2C(=O)N1c1ccccc1` (stereo not given): the composite z-score in experiment [1] is 0.0213; in [2], 0.0731; in experiment [3] it was 0.478; in [4] it was 0.339; in [5], 0.0784; in experiment [6], -0.424. The composite z-score in the experiment on Lefty1 was 0.144; in [8] it was 1.14; in [10] it was -0.234; in [15], -0.065; in [16], 0.0013; with Torsin-1A (Homo sapiens) [17], -0.265. The composite z-score with Torsin-1A (Homo sapiens) [18] was -0.382; in [19], -0.367. The z-score was 0.327 in [7]; -1.08 (inactive) in experiment [9]; 0.915 (inactive) in [11]; -0.574 (inactive) in experiment [12]; 1.02 (inactive) in [13]; 0.497 (inactive) in [14].
In the case of `COc1cccc(C)c1NC(=O)O[C@H]1[C@H](OC(=O)Nc2ccccc2)[C@H](OC(=O)Nc2ccccc2)[C@@H](OC)O[C@@H]1CO`, the composite z-score was 1.44 in experiment [1]; 1.26 in [2]; 1.01 in [3]; 0.442 in experiment [4]; 0.615 in experiment [5]; -0.21 in experiment [6]. The composite z-score in the experiment with Lefty1 was -0.337; in [8], 0.861; in [10], 0.0166; in [15], 1.69; in experiment [16], 0.0301; in the experiment with Torsin-1A (Homo sapiens) [17] it was 0.513. In addition, the figures for the composite z-score (in the experiment with Torsin-1A (Homo sapiens) [18]; in [19]) were 1.05 and 0.349, respectively. Besides, the z-score in [7] was 0.138; in experiment [9], -0.852 (inactive); in experiment [11] it was -5.44 (inactive); in experiment [12], 0.365 (inactive); in experiment [13] it was 0.904 (inactive); in experiment [14], -1.49 (inactive).
`COC(=O)[C@]1(Cc2ccccc2CN=[N+]=[N-])N=C(c2ccc(OCCCO)cc2)O[C@@H]1c1ccccc1`: the composite z-score was 0.652 in experiment [1]; -1.81 in experiment [2]; -0.435 in experiment [3]; 0.0713 in experiment [4]; -0.562 in [5]; -0.782 in experiment [6]. Moreover, the composite z-score in the experiment on Lefty1 was -0.429; in experiment [8], 0.441; in experiment [10] it was -0.311; in [15], -1.05; in experiment [16], -0.0407; with Torsin-1A (Homo sapiens) [17], -2.51. Moreover, the composite z-score with Torsin-1A (Homo sapiens) [18] was -1.33; in experiment [19], -1.19. Further, the z-score in [7] is -0.0525; in experiment [9], -1.02 (inactive); in experiment [11] it was -4.69 (inactive); in experiment [12], 0.211 (inactive); in experiment [13], 4.85 (inactive); in [14] it was 0.56 (inactive).
For the compound `O=C1O[C@H](c2ccccc2)[C@H](c2ccccc2)N2[C@H]1[C@@H](C(=O)N1CCN(c3ncccn3)CC1)[C@]1(C(=O)Nc3ccc(C#CCCO)cc31)[C@H]2c1ccc(OCCO)cc1`, the composite z-score is 2.06 in experiment [1]; 1.2 in experiment [2]; 0.372 in experiment [3]; 0.934 in experiment [4]; 1.36 in experiment [5]; 0.597 in experiment [6]. The composite z-score in the experiment with Lefty1 is 1.57; in experiment [8], 0.772; in [10], 1.02; in [15], 1.19; in experiment [16], 0.221; in the experiment with Torsin-1A (Homo sapiens) [17] it was 0.949. The composite z-score is 0.938 with Torsin-1A (Homo sapiens) [18] and 1.39 in [19]. Further, the z-score in experiment [7] is -0.756; in [9], -0.713 (inactive); in experiment [11] it was 0.505 (inactive); in experiment [12], -0.339 (inactive); in experiment [13], -0.471 (inactive); in [14], 0.344 (inactive).
`CO[C@H]1O[C@H](CO)[C@@H](OC(=O)Nc2ccc(C(F)(F)F)cc2)[C@H](OC(=O)Nc2ccccc2)[C@H]1OC(=O)Nc1ccccc1`: the composite z-score in [1] was 2.65; in experiment [2], 1.25; in [3], 1.15; in experiment [4], 0.737; in experiment [5] it was 1.29; in experiment [6] it was 0.805. Moreover, the composite z-score in the experiment with Lefty1 was found to be 0.88; in experiment [8], 1.33; in experiment [10], 0.71; in experiment [15], 1.22; in experiment [16] it was 0.3; with Torsin-1A (Homo sapiens) [17], 0.386. The composite z-score with Torsin-1A (Homo sapiens) [18] was found to be 0.183; in experiment [19] it was 1.2. Besides, the z-score in experiment [7] is -1.89; in [9], -0.579 (inactive); in experiment [11] it was -5.9 (inactive); in [12], -0.109 (inactive); in [13], 3.11 (inactive); in [14] it was -1.51 (inactive).
